Data: the supplement of paper PMC11732987, “Enantioselective OTUD7B fragment discovery through chemoproteomics screening and high-throughput optimisation” (Communications Chemistry, 2025)

Experiments:
Test in all cases: log2 ratio of Biotin-Ahx-Ub-VS probe labelling (fragment/DMSO); higher = less target engagement (more negative = stronger competition), active = hit call of the paper (q ≤ 0.05, log2 ratio ≤ -1)
Details in all cases: compound concentration: 200 uM; treatment time: 3 h
[1] = biological target: USP9X (UniProt Q93008)
Method in brief: (§1)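 In triplicate, 495 µg of HEK293T lysate per sample was incubated with fragment at 200 µM or vehicle for 3 h. Biotin-Ahx-Ub-VS was then added to 0.5 µM final for 1 h, and labelled DUBs were captured with NeutrAvidin, digested with LysC and trypsin, and measured by diaPASEF LC-MS/MS. Data are average log2 fragment/vehicle ratios by unpaired t-test from global-median-normalised Spectronaut label-free quantities, restricted to proteins with ≥2 unique peptides.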

[2] = biological target: UniProt O00487
Sequence of UniProt O00487 (O00487 whole entry): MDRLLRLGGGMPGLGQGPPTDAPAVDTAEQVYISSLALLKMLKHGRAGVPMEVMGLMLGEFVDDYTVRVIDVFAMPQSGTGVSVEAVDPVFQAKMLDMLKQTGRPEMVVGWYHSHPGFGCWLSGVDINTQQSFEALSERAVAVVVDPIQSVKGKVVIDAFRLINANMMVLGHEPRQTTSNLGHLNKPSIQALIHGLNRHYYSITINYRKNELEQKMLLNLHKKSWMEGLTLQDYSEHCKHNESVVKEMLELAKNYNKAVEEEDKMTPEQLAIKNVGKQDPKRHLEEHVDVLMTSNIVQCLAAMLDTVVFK
Method in brief: as §1

[3] = biological target: UniProt O00507
Sequence of UniProt O00507 (O00507 whole entry): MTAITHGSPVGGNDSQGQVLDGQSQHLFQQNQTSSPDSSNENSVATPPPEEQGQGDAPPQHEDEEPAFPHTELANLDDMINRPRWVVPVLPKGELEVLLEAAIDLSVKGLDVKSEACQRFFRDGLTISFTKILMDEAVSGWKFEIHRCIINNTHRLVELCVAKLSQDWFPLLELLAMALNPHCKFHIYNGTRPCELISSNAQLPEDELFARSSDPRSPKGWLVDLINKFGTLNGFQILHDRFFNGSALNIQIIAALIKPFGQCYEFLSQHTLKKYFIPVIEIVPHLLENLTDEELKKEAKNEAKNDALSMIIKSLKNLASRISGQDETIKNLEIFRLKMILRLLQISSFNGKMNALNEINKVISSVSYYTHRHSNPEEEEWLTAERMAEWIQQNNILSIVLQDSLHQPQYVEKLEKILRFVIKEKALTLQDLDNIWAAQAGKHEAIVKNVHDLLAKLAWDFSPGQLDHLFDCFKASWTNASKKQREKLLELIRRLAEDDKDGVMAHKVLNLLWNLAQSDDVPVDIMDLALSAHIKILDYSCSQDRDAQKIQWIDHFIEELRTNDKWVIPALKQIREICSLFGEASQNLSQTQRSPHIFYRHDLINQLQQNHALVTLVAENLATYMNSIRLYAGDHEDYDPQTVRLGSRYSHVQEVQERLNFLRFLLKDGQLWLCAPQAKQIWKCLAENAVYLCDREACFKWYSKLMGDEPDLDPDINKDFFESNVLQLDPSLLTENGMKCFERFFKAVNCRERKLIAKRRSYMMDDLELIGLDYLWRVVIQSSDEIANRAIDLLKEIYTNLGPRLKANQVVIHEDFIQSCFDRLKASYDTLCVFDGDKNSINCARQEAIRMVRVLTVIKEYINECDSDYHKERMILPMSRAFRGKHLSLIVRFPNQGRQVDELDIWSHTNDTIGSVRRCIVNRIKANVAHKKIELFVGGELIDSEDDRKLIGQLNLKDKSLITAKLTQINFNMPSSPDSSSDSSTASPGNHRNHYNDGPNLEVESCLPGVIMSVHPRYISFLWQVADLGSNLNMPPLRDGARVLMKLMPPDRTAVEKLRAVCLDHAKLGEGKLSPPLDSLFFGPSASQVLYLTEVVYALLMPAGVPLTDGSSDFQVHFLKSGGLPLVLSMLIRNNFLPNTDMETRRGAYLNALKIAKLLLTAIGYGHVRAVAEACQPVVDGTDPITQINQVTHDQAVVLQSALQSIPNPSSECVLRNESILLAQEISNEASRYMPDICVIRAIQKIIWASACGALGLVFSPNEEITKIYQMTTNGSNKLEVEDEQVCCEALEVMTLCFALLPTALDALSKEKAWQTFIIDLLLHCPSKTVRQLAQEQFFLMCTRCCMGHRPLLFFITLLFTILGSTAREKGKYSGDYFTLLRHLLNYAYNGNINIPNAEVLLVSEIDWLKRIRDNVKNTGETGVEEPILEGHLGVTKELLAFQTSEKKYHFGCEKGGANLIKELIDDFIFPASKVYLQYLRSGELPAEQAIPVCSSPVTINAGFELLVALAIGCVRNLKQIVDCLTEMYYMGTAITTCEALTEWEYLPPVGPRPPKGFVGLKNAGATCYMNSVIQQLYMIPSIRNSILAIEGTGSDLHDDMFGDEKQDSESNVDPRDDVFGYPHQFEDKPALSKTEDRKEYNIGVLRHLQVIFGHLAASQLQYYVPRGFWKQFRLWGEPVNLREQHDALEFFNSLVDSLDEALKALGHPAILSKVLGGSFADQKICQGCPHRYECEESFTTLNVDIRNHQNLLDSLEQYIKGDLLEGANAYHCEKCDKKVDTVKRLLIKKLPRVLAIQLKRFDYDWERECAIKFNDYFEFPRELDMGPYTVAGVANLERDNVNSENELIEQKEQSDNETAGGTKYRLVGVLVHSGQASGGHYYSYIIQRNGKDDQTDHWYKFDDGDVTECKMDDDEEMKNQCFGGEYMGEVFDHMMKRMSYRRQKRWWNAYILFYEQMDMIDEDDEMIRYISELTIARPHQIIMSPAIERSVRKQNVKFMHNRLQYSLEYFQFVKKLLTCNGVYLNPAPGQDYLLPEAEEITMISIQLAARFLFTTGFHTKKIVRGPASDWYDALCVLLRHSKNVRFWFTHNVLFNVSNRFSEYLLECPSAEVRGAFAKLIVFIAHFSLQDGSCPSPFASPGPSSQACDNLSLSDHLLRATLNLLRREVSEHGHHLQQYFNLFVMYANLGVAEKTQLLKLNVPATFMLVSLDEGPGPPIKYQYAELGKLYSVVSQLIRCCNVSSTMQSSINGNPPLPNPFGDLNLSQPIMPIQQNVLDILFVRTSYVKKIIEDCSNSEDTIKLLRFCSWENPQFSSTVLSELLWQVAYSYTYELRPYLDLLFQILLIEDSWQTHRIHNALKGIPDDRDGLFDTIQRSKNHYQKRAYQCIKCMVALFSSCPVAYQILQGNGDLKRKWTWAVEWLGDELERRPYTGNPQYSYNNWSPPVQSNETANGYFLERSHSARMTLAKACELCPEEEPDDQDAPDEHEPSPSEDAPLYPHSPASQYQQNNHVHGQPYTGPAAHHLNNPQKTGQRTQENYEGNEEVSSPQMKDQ
Method in brief: as §1

[4] = biological target: UniProt P51784
Sequence of UniProt P51784 (P51784 whole entry): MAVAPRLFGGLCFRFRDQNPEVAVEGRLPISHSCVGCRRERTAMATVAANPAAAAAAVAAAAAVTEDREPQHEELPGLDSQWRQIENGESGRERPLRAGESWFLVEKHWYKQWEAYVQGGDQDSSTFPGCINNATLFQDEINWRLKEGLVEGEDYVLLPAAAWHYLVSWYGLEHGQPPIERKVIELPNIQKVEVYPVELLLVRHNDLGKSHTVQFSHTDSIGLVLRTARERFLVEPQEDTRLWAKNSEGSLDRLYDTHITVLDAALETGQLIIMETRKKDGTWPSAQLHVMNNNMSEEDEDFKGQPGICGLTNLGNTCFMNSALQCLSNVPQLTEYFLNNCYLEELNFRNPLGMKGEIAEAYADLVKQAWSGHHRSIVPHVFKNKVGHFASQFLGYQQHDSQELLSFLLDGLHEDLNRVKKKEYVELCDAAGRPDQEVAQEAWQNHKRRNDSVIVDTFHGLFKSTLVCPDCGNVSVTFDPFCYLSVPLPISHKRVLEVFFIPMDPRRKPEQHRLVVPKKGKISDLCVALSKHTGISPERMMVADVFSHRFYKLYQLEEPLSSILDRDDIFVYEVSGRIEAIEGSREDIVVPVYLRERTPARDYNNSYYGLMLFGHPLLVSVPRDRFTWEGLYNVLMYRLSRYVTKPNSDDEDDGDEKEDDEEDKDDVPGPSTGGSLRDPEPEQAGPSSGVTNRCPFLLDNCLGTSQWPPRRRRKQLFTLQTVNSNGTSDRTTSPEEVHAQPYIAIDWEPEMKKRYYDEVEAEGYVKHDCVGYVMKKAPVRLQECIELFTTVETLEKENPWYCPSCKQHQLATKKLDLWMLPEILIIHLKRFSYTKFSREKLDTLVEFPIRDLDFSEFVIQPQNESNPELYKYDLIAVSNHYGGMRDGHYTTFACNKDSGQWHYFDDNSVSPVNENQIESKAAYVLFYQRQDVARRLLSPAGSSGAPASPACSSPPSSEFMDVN
Method in brief: as §1

[5] = biological target: T1, UniProt Q5T2D3
T1 sequence (whole entry): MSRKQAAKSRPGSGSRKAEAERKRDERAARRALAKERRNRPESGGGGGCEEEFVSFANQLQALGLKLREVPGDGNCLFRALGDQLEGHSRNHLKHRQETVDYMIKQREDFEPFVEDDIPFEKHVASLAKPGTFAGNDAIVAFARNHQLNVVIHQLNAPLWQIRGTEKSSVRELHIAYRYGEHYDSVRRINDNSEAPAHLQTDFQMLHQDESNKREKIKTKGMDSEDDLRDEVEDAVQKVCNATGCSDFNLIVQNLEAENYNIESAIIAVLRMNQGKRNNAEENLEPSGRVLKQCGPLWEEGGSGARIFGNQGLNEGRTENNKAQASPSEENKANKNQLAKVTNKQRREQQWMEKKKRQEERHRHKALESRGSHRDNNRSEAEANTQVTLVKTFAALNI
Method in brief: as §1

[6] = biological target: T2, UniProt Q8TE49
T2 sequence (whole entry): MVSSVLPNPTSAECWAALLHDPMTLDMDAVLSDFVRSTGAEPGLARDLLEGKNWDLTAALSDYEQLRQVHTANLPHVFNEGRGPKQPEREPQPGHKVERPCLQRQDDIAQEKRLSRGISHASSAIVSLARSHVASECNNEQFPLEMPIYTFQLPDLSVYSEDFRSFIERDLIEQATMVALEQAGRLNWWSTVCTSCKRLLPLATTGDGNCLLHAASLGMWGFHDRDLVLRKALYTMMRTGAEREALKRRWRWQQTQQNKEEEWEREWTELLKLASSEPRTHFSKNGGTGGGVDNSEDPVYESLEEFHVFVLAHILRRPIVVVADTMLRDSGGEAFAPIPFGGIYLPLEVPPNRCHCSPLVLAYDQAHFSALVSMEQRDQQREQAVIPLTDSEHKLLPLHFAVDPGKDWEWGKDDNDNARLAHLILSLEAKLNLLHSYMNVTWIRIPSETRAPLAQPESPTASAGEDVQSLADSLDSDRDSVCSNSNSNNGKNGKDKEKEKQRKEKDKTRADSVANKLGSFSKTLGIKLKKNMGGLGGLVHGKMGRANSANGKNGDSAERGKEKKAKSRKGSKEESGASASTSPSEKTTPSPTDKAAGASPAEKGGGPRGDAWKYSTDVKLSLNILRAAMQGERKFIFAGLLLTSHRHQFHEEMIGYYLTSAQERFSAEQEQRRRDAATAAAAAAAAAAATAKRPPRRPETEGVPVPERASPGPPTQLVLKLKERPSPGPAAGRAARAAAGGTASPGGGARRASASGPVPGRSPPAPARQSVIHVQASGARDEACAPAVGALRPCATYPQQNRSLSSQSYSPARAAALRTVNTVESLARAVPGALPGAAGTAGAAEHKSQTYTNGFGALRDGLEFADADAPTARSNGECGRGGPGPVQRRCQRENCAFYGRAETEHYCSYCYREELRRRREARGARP
Method in brief: as §1

[7] = biological target: T3, UniProt Q9P2H5
T3 sequence (whole entry): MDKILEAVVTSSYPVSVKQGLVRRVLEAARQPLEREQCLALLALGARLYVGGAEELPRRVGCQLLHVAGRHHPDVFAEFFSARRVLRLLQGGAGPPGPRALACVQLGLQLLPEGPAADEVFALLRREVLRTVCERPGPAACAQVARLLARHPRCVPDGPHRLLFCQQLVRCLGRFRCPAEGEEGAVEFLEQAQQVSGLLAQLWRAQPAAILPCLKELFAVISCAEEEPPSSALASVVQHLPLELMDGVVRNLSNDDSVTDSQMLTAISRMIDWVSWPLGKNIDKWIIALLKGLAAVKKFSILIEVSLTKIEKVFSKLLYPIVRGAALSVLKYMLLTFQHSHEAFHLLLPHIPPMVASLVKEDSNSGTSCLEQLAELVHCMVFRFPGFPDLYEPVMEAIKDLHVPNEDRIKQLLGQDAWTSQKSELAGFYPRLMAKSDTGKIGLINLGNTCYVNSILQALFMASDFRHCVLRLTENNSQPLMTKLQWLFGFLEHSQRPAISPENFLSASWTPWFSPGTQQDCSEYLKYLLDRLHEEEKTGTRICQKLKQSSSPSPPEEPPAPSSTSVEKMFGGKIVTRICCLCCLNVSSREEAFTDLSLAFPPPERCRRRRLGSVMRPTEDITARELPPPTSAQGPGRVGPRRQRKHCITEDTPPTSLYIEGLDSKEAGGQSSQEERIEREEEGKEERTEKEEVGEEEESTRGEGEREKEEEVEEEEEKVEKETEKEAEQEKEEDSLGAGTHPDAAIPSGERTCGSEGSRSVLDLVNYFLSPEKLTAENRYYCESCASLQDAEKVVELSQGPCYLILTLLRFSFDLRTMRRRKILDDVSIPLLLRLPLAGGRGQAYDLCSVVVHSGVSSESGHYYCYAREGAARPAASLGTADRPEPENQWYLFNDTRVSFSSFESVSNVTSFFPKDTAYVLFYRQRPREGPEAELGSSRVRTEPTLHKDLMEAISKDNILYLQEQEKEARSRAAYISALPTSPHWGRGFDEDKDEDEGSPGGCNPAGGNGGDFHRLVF
Method in brief: as §1

[8] = biological target: T4, UniProt Q9UGI0
T4 sequence (whole entry): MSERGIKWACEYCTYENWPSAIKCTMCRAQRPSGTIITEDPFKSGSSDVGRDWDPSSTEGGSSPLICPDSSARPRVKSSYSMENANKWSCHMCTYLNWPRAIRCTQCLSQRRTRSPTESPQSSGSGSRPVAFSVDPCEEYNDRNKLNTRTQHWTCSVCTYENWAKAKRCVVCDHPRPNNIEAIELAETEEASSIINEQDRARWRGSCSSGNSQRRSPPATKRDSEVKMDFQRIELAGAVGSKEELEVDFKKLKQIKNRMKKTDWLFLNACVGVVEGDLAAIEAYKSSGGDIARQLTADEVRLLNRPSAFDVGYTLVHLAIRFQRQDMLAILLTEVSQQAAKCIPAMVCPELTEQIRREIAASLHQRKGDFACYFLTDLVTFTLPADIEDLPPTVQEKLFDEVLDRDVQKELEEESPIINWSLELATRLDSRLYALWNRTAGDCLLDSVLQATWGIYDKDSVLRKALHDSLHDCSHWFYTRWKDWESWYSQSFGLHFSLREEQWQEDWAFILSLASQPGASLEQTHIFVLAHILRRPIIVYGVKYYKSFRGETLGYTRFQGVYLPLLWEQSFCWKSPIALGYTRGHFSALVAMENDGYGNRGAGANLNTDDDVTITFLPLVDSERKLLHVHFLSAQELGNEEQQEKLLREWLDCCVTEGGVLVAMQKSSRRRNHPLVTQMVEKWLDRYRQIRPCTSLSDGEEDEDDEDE
Method in brief: as §1

[9] = biological target: T5, YOD1 (UniProt Q5VVQ6)
T5 sequence (whole entry): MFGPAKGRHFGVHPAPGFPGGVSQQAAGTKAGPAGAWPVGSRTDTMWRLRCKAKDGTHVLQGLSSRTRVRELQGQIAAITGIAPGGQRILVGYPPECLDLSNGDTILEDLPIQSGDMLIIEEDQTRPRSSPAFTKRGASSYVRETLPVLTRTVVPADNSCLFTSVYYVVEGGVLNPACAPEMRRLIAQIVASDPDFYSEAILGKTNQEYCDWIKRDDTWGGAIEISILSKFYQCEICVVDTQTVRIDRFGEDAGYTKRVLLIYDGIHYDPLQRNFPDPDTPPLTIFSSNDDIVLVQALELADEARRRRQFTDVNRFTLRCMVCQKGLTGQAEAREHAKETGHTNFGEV
Method in brief: as §1

Measured: log2 ratio of Biotin-Ahx-Ub-VS probe labelling

O=C(CCl)Nc1nc(-c2cccs2)cs1
active: [8] -2.34
inactive: [1] -0.505 | [2] -0.17 | [3] -0.168 | [4] 0.104 | [5] -0.239 | [6] -0.68 | [7] -0.138 | [9] 0.237
